The campaign covered roughly 5,500 compounds. About 2,000 (36%) were called active. Roughly 18% stayed inconclusive and do not appear here. Cut-off read from the data, not from the text of the source: active = normalized growth mostly below about 0.91 (no sharp cut-off); inconclusive = no clear call, values can overlap the other calls; inactive = mostly above about 0.92. This is one part of the list.
Experiment: chemical genetic growth profiling, strain panel (AID 1159580);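 note: tested at 20 µM; growth read once vehicle control cultures reached saturation at 30 °C; 1 = growth at the plate median or of vehicle wells; lower values mean less growth of the strain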
Conditions: growth OD

Measured: normalized growth

C[C@]12CCC3c4ccc(O)cc4CCC3C1CC[C@@H]2OC(=O)CCC1CCCC1 (stereo not given in full)
inactive: S. cerevisiae deletion strains, locus YJR075W, strain HOC1, hits give low values 0.988 | S. cerevisiae deletion strains, locus YKL009W, strain mrt4, hits give low values 0.986 | S. cerevisiae deletion strains, locus YKL068W, hits give low values 0.991 | S. cerevisiae deletion strains, locus YKL085W, strain MDH1 (second series), hits give low values 0.998 | S. cerevisiae deletion strains, locus YKL085W, strain MDH1, hits give low values 0.998 | S. cerevisiae deletion strains, locus YKL160W, strain elf1, hits give low values 1.03 | S. cerevisiae deletion strains, locus YKL190W, strain CNB1, hits give low values 0.992 | S. cerevisiae deletion strains, locus YKR001C, strain vps1, hits give low values 0.973 | S. cerevisiae deletion strains, locus YKR026C, strain gcn3, hits give low values 1.01 | S. cerevisiae deletion strains, locus YKR091W, strain srl3, hits give low values 1.02 | S. cerevisiae deletion strains, locus YLL001W, strain dnm1, hits give low values 1.03 | S. cerevisiae deletion strains, locus YLL026W, hits give low values 1.01 | S. cerevisiae deletion strains, locus YLL041C, strain sdh2, hits give low values 1 | S. cerevisiae deletion strains, locus YLR027C, strain aat2, hits give low values 0.995 | S. cerevisiae deletion strains, locus YLR039C, strain RIC1, hits give low values 0.984 | S. cerevisiae deletion strains, locus YLR058C, strain SHM2, hits give low values 0.991 | S. cerevisiae deletion strains, locus YLR102C, strain apc9, hits give low values 1.01 | S. cerevisiae deletion strains, locus YLR113W, strain HOG1, hits give low values 1.06 | S. cerevisiae deletion strains, locus YLR221C, strain rsa3, hits give low values 1.02 | S. cerevisiae deletion strains, locus YLR258W, strain gsy2, hits give low values 1.01 | S. cerevisiae deletion strains, locus YLR262C, strain YPT6 (second series), hits give low values 1.02 | S. cerevisiae deletion strains, locus YLR262C, strain YPT6, hits give low values 0.897 | S. cerevisiae deletion strains, locus YLR268W, strain sec22, hits give low values 0.993 | S. cerevisiae deletion strains, locus YLR320W, strain mms22, hits give low values 1.03 | S. cerevisiae deletion strains, locus YLR330W, strain CHS5, hits give low values 0.984 | S. cerevisiae deletion strains, locus YLR342W, strain FKS1 (second series), hits give low values 1 | S. cerevisiae deletion strains, locus YLR342W, strain FKS1, hits give low values 1.01 | S. cerevisiae deletion strains, locus YLR357W, strain rsc2, hits give low values 1.03 | S. cerevisiae deletion strains, locus YLR370C, strain arc18, hits give low values 1.02 | S. cerevisiae deletion strains, locus YLR371W, strain rom2, hits give low values 1.03 | S. cerevisiae deletion strains, locus YLR384C, strain iki3, hits give low values 1 | S. cerevisiae deletion strains, locus YLR418C, strain cdc73, hits give low values 1.03 | S. cerevisiae deletion strains, locus YML016C, strain PPZ1, hits give low values 0.988 | S. cerevisiae deletion strains, locus YML032C, strain rad52, hits give low values 0.986 | S. cerevisiae deletion strains, locus YML120C, strain ndi1, hits give low values 1.03 | S. cerevisiae deletion strains, locus YML124C, strain tub3, hits give low values 0.991 | S. cerevisiae deletion strains, locus YMR058W, strain fet3, hits give low values 1.01 | S. cerevisiae deletion strains, locus YMR078C, strain ctf18, hits give low values 1.01 | S. cerevisiae deletion strains, locus YMR125W, strain sto1, hits give low values 1.02 | S. cerevisiae deletion strains, locus YMR129W, hits give low values 1.02 | S. cerevisiae deletion strains, locus YMR205C, strain PFK2, hits give low values 1.01 | S. cerevisiae deletion strains, locus YMR223W, strain ubp8, hits give low values 1.04 | S. cerevisiae deletion strains, locus YMR231W, strain pep5, hits give low values 1 | S. cerevisiae deletion strains, locus YMR307W, strain GAS1, hits give low values 0.998 | S. cerevisiae deletion strains, locus YNL067W, strain RPL9B, hits give low values 0.988 | S. cerevisiae deletion strains, locus YNL071W, strain lat1, hits give low values 1.01 | S. cerevisiae deletion strains, locus YNL128W, strain TEP1, hits give low values 0.976 | S. cerevisiae deletion strains, locus YNL183C, strain NPR1, hits give low values 0.982 | S. cerevisiae deletion strains, locus YNL209W, strain ssb2, hits give low values 1.01 | S. cerevisiae deletion strains, locus YNL233W, strain BNI4, hits give low values 0.993 | S. cerevisiae deletion strains, locus YNL248C, strain rpa49, hits give low values 1.02 | S. cerevisiae deletion strains, locus YNL250W, strain rad50, hits give low values 1.01 | S. cerevisiae deletion strains, locus YNL271C, strain bni1, hits give low values 0.999 | S. cerevisiae deletion strains, locus YNL298W, strain CLA4, hits give low values 0.999 | S. cerevisiae deletion strains, locus YNL307C, strain MCK1, hits give low values 0.996 | S. cerevisiae deletion strains, locus YNL322C, strain KRE1 (second series), hits give low values 1.04 | S. cerevisiae deletion strains, locus YNL322C, strain KRE1, hits give low values 0.998 | S. cerevisiae deletion strains, locus YNR049C, strain mso1, hits give low values 1.03 | S. cerevisiae deletion strains, locus YNR052C, strain pop2, hits give low values 1.01 | S. cerevisiae deletion strains, locus YOL006C, strain TOP1, hits give low values 0.976 | S. cerevisiae deletion strains, locus YOL012C, strain htz1 1.23 | S. cerevisiae deletion strains, locus YOL147C, strain pex11, hits give low values 1.01 | S. cerevisiae deletion strains, locus YOR001W, strain rrp6, hits give low values 0.995 | S. cerevisiae deletion strains, locus YOR061W, strain CKA2, hits give low values 0.969 | S. cerevisiae deletion strains, locus YOR069W, strain VPS5, hits give low values 0.994 | S. cerevisiae deletion strains, locus YOR070C, strain gyp1, hits give low values 1.02 | S. cerevisiae deletion strains, locus YOR080W, strain dia2, hits give low values 0.998 | S. cerevisiae deletion strains, locus YOR083W, strain WHI5, hits give low values 1.05 | S. cerevisiae deletion strains, locus YOR106W, strain vam3, hits give low values 1.04 | S. cerevisiae deletion strains, locus YOR136W, strain idh2, hits give low values 0.991 | S. cerevisiae deletion strains, locus YOR144C, strain elg1, hits give low values 0.992 | S. cerevisiae deletion strains, locus YOR184W, strain ser1, hits give low values 0.99 | S. cerevisiae deletion strains, locus YOR231W, strain MKK1, hits give low values 1.07 | S. cerevisiae deletion strains, locus YOR265W, strain rbl2, hits give low values 1.01 | S. cerevisiae deletion strains, locus YOR270C, strain vph1, hits give low values 1.06 | S. cerevisiae deletion strains, locus YOR290C, strain snf2, hits give low values 0.986 | S. cerevisiae deletion strains, locus YOR316C, strain cot1, hits give low values 0.989 | S. cerevisiae deletion strains, locus YPL051W, strain arl3, hits give low values 1.01 | S. cerevisiae deletion strains, locus YPL055C, strain LGE1, hits give low values 0.994 | S. cerevisiae deletion strains, locus YPL078C, strain atp4, hits give low values 1.04 | S. cerevisiae deletion strains, locus YPL106C, strain sse1, hits give low values 1.05 | S. cerevisiae deletion strains, locus YPL240C, strain hsp82, hits give low values 0.996 | S. cerevisiae deletion strains, locus YPL241C, strain CIN2, hits give low values 0.979 | S. cerevisiae deletion strains, locus YPL256C, strain CLN2, hits give low values 1.03 | S. cerevisiae deletion strains, locus YPR119W, strain clb2, hits give low values 1 | S. cerevisiae deletion strains, locus YPR141C, strain kar3, hits give low values 0.996 | S. cerevisiae deletion strains, locus YPR163C, strain tif3, hits give low values 1 | S. cerevisiae deletion strains, locus YPR167C, strain met16, hits give low values 0.997 | S. cerevisiae deletion strains, strain wtn01, hits give low values 1.01 | S. cerevisiae strains, strain wild type, hits give low values 0.973
